This is part of a sample that, as a whole, favours compounds with a hit. Of some 83,000 tested, about 20% had one in any assay.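 Treatment: one concentration, 48 hours, 96-well format. Scoring: percent growth, with anything below 10 considered active.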 Active and inactive are the calls of the source.

This experiment relates to KM12 colon. Kind of experiment: NCI-60 one-dose screen, 48 h (100 = growth as untreated, 0 = no growth, -100 = all killed). The settings on record: 10 µM unless noted.
In the case of `Nc1nc(-c2ccnc(Cl)c2)nn1-c1nc2ccccc2s1`, the growth was 101% (inactive).

For `Cc1ccc(S(=O)(=O)N2CCc3ccc(O)c4c3C2Cc2cc(Cl)ccc2-4)cc1` (stereo not given), the growth is 30.8% (inactive).

In the case of `Cc1nc2cc(Nc3nc(NCCO)nc(Nc4ccc(F)cc4)n3)ccc2n1Cc1ccccc1`, the growth is 80.3% (inactive).

As for `CCC12CCC3c4ccc(O)cc4CCC3C1CC(O)C2O` (stereo not given), the growth was 53.5% (inactive).

Regarding `O=c1c2c(=NCCN3CCCC3)cc3c(=O)n(CCCN4CCOCC4)c(=O)c4ccc(c(O)n1CCCN1CCOCC1)c2c4-3`, the growth is -20.9% (active).

`Nc1cc2[nH]c(=O)c3ccccc3c2cc1Br`: the growth is 78.9% (inactive).

With `O=C1N/C(=C\c2ccccc2)c2ncccc21`, the growth is 97.2% (inactive).

For `O=C1/C(=C/c2ccccc2F)CNC/C1=C\c1ccccc1F`, the growth was -80.1% (active).

In the case of `COc1ccc(NC(=O)c2ccc3c(c2)nc(-c2ccc(Cl)cc2)n3-c2cc(C(C)(C)C)[nH]n2)cc1`, the growth is 84% (inactive).

For the compound `Cc1ccc(S(=O)(=O)N2CCc3ccc(O)c4c3C2Cc2ccc3c(c2-4)OCO3)cc1` (stereo not given), the growth was 12.5% (inactive).

`Cn1c2ccc(Cl)cc2c2nn(C(=O)c3ccccc3)c(=O)nc21`: the growth was 106% (inactive).

In the case of `NC(=O)c1cc(I)ccc1NC(=O)COc1ccc(Cl)cc1Cl`, the growth was 67.8% (inactive).

Regarding `CCCN1CCN(c2ccc3nc(-c4ccc5nc(-c6ccc(C(F)(F)F)cc6)[nH]c5c4)[nH]c3c2)CC1`, the growth is -86.4% (active).

Regarding `O=C(CC(O)c1ccccc1)Nc1ccccn1` (stereo not given), the growth is 103% (inactive).

For the compound `O=C1c2ccccc2-c2cn(Cc3ccccc3)c3cccc(c23)C1c1cccnc1` (stereo not given), the growth was 30.5% (inactive).

Source of the values: PubChem BioAssay (NCI).
